BRCT inh red: disrupts BRCA1 BRCT binding to phosphoprotein, red fluorophore readout | P38398 | BRCT-phosphopeptide binding, red fluorescence polarization | Potency, µM (highest dose often 76.9 µM), hits mostly inhibitors | actives 0.03% (n = 75,000) | AID 892
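Rhodamine-labelled pBACH1 10-mer (100 nM) bound to BRCT domain (100 nM) at pH 7.3; compounds incubated 12 min room temperature, polarization read. Free peptide defines full inhibition; unlabelled decapeptide titrated as control.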
Hsp90 Hop PPI: changes Hsp90-Hop TPR2A binding signal, up or down | AlphaScreen TPR2A-His6 binding biotin-Hsp90 C-terminal peptide | Potency, µM (highest dose often 57 µM) | actives 0.44% (n = 71,000); active = well fitted curve in either direction with a large enough effect; inconclusive = small, poorly fitted or top-dose-only effect, or another doubt
BRCT PPI green: inhibitors of human BRCA1 BRCT-phosphoprotein interaction (green fluorophore); P38398; BRCA1 BRCT-phosphopeptide binding, green fluorescence polarization; Potency, µM (titrated, usually from 76.9 µM), usual class: inhibitors; actives 0.05% (n = 75,000); AID 875
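Fluorescence polarization: His-tagged BRCT (~35 kDa BRCA1 C-terminus, 250 nM) bound to 100 nM fluorescein-labeled phosphorylated 10-aa BACH1 peptide, pH 7.3 phosphate buffer with DTT and Tween 20. Compounds incubated 12 min at room temperature; inhibition read as lowered polarization.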
TsaE inh: displaces an ADP probe from E. coli YjeE (TsaE) | P0AF67 | purified YjeE enzyme, qHTS inhibition assay | Potency, µM | actives 0.05% (n = 71,000) | AID 605
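Purified YjeE (10 uM) with BODIPY Texas Red-labeled ADP probe (2 uM); compounds pin-transferred, 15 min at room temperature. Binding inhibition read as decreased fluorescence polarization; ADP titration as control.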
DNA Pol III inh: inhibitors of bacterial DNA polymerase III holoenzyme; reconstituted DNA polymerase III holoenzyme replication, biochemical; Potency, µM (highest dose often 57.1 µM); actives 0.25% (n = 71,000); AID 603
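Reconstituted *E. coli* holoenzyme (0.35 nM Pol III, 1 nM beta, 154 nM SSB, 2 nM primase) was preincubated with compound for 15 min at RT. Synthesis on 1.4 nM ssM13Gori ran 35 min, then was stopped with PicoGreen/EDTA and read as dsDNA fluorescence.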
ALOX15 inhib: inhibitors of human 15-lipoxygenase (ALOX15). P16050. purified 15hLO-1, xylenol orange hydroperoxide absorbance. Potency, µM (highest dose often 57.1 µM), hits mostly inhibitors. actives 1.4% (n = 74,000); also: nearly all actives have a fitted effect of over 55% in size
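40 nM 15hLO-1 + cpd, 15 min RT; start w/ 50 uM AA (final), 6 min RT; stop/detect w/ 200 uM XO + 300 uM Fe(II) in 50 mM H2SO4, 30 min; A573/A405. Buffer 25 mM Hepes pH 7.5, 0.01% Triton X-100. No-enzyme wells as negative control.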
Hsp90 TPR2A CRC: confirmation and counter-screen of Hsp90 TPR2A co-chaperone interaction disrupters. shares compounds with Hsp90 Hop PPI. AlphaScreen TPR2A-His6 / biotin-Hsp90 peptide binding. activity, negative = inhibition, % at 40 µM or 46 µM, hits read low. actives 100% (n = 45). AID 632;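 active = compound lowering the Hsp90 and TPR2A binding signal, whether or not the linker counterscreen also flagged it as an artifact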
Of the large screens only hits and unclear results are named; the others gave an inactive call (follow-up assays come after a bar, where shown); [ ] = another dose, or the depositor's remark. Most compounds without a hit are left out; they make up all but 1.9% or so of the library. Unless noted, calls follow the shape of the dose curve; as a rule, active = well fitted curve in the direction sought with a large enough effect; inconclusive = small, poorly fitted or top-dose-only effect, or another doubt; inactive = no such curve, though single readings can be large; an effect the other way counts as inactive or inconclusive.

Nc1nc(N)nc(-c2ccccn2)n1	Hsp90 Hop PPI 7.9µM | Hsp90 TPR2A CRC -99[alpha-screen platform artifact]
CC1CCN(CC[C@@H]2CCCN2S(=O)(=O)c2cccc(O)c2)CC1	none
CCOc1ccc(C(=O)CCNC(Cc2cnc[nH]2)C(=O)O)cc1 (configuration not stated)	Hsp90 Hop PPI inconclusive | Hsp90 TPR2A CRC -93[alpha-screen platform artifact]
CCOC(=O)CCCCC(=O)c1[nH]c(=O)[nH]c1CN1CCOCC1	Hsp90 Hop PPI 2.5µM | Hsp90 TPR2A CRC -99[alpha-screen platform artifact]
CCCCCCCCCCCCCCCC(=O)NC[C@@H](COP(=O)([O-])OCC[N+](C)(C)C)OCC	none
O=C(O)CCCCn1cnc2c(=S)nc[nH]c21	none
